The record followed here is PubChem BioAssay AID2762 (National Center for Advancing Translational Sciences (NCATS), 2010).

Records with an inconclusive call do not appear. Calls of active or inactive are those of the source. Calls follow the shape of the dose curve; as a rule, active = well fitted inhibition curve with a large enough effect; inconclusive = small, poorly fitted or top-dose-only effect, or effect the other way; inactive = no such curve, though single readings can be large or run the other way.

For this assay, the target named is Nuclear receptor ROR-gamma (Mus musculus) (UniProt P51450). The experiment in a line: Concentration response confirmation assay for inhibitors of ROR gamma transcriptional activity. To be noted: Drosophila S2 Gal4-RORgamma UAS-luciferase, 20 h; series mostly up to 46.1 µM; activity change, negative = inhibition: at the top concentration. From the text: NIH Molecular Libraries Probe Production Network [MLPCN] NIH Chemical Genomics Center [NCGC] MLPCN Grant: R03 DA026211-01 Assay Provider: Dan Littman, New York University Assay Overview: The retinoic acid-related orphan receptor (ROR) gamma is a transcription factor that has a central role in the differentiation of Th17 cells, a subset of T helper cells that secrete the inflammatory cytokines IL-17, IL-17F, and IL-22. Th17 cells have been implicated in graft versus host disease, autoimmune disease and asthma. ROR gamma is induced in naive T helper cells in the presence of TGF-beta combined with IL-6, IL-21, or IL-23, and thereafter directs the expression of the Th17 lineage cytokines. To study the mechanism of action of ROR gamma, an insect cell-based assay was screened. This Drosophila Schneider cell line was stably transfected with two vectors: a gene expressing a fusion of the Gal4 DNA binding domain and ROR gamma transactivation domain under the control of the metallothionine promoter and a Photinus luciferase reporter regulated by the Gal4 binding site enhancer, UAS. […] Small molecule inhibitors of ROR gamma activity are detected by a decrease in luciferase reporter activity.
Chain of Nuclear receptor ROR-gamma (Mus musculus) (P51450 whole entry, looked up, the tested form may be a part): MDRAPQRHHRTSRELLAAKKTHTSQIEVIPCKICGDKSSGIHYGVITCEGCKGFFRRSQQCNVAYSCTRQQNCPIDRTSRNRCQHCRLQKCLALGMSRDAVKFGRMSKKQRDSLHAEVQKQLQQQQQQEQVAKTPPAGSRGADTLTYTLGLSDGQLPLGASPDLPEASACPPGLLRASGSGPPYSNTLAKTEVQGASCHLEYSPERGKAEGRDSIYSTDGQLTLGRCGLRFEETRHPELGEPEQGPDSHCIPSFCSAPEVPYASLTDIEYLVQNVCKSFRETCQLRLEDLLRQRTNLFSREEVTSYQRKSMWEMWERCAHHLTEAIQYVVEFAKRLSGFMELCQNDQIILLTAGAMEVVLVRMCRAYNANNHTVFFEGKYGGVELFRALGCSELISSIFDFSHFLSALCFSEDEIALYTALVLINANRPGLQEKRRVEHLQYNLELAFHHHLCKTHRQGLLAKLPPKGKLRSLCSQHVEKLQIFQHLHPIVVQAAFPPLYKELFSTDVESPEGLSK
Assay Protocol Summary: For screening, 600 cells in 4 uL/well were dispensed into white solid 1536-well plates (Grenier) using a solenoid-based dispenser. Following transfer of 23 nL compound or DMSO vehicle by a pin tool, the plates were incubated 1 hr at ambient temperature, and 1 uL/well copper sulfate (700 uM final concentration) was added. The plates were centrifuged 15 s at 1000 RPM and incubated 20 hr at ambient temperature. After addition of 1.5 uL Photinus luciferase detection reagent, the plates were incubated 10 min at ambient temperature and then read by an ViewLux (Perkin Elmer) to detect luminescence. Keywords: NIH Roadmap, MLPCN, MLI, MLSMR, qHTS, NCGC, qHTS, nuclear hormone receptor, retinoic acid-related orphan receptor, ROR gamma
With `Cc1ccc2nc(-c3ccc(NC(=O)COC(=O)c4ccc([N+](=O)[O-])o4)cc3)sc2c1`, the Potency was 0.315 µM (active). Take `c1ccc(Cn2c(-c3ccccc3)c[n+]3c2SCCC3)cc1`: the “activity change, negative = inhibition” value was 22.7% (inactive). On to `COc1ccc(C(=O)Nc2nc3cc4c(cc3s2)OCCO4)c(OC)c1`, for which the Potency was 0.0628 µM (active). The same measure, in the same setting: then `COc1ccc(C(=O)/C=C/c2ccc(OC)cc2OC)c(O)c1`, with 0.888 µM (active); and `CCN1CCCc2cc(CN(CCN3CCOCC3)C(=S)Nc3ccccc3C)ccc21`, with 9.96 µM (active). Consider `Cc1cc(NCc2ccccn2)n2ncc(-c3ccc(Cl)cc3)c2n1`, for which the Potency was 0.199 µM (active). Turning to `Cc1ccc(-c2n[nH]c(=S)n2/N=C/C=C\c2ccccc2[N+](=O)[O-])cc1`, the “activity change, negative = inhibition” value is -29.5% (inactive). On the same count and under the same terms, as for `O=C(O)/C=C/C(=O)Nc1ccccc1SC(F)(F)F`, the figure is 4.2% (inactive).

In the case of `CCn1nc(C)c(CN2CCC(n3nccc3NC(=O)c3ccc4c(c3)OCO4)CC2)c1C`, the “activity change, negative = inhibition” value was 0.701% (inactive). For the compound `O=c1c2cc(Br)ccc2[nH]c(=S)n1Cc1cccnc1`, the Potency is 11.2 µM (active). Regarding `Cc1ccc(C)c(/C=N/n2cc(-c3ccccc3)[nH]c2=S)c1`, the Potency is 0.791 µM (active). Still for that read-out and setting: as for `COc1ccc(OCC(=O)NNc2nc3ccccc3s2)cc1`, the figure is 14.1 µM (active); as for `COc1cccc2cc(-c3n[nH]c(=S)n3C)oc12`, 15.8 µM (active). As to `COc1ccc(C(C#N)N2N=C(C)CC2c2ccccc2)cc1` (stereo not given), the “activity change, negative = inhibition” value was 7.28% (inactive). With `CCOc1ccc2nc(NC(=O)c3cnccn3)sc2c1`, the Potency is 3.15 µM (active).

Take `CCOC(=O)C1CCN(c2ncnc3c2cnn3-c2ccc(OC)cc2)CC1`: the “activity change, negative = inhibition” value was 9.59% (inactive).

With `Cc1cc(C)nc(-n2nc(C)cc2NC(=O)CNC(C)c2ccccc2)n1` (stereo not given), the Potency is 6.28 µM (active).

Take `COc1cc(C2c3cc4c(cc3C(OC3OC5COC(c6cccs6)OC5C(O)C3O)C3COC(=O)C23)OCO4)cc(OC)c1O` (stereo not given): the Potency was 4.99 µM (active).

As for `CCOC(=O)c1sc(NC(=O)c2sc(C)nc2C)nc1C`, the “activity change, negative = inhibition” value is 6.4% (inactive). For `CC(C)(C)c1ccc(-c2noc(CCC(=O)Nc3cccnc3)n2)cc1`, the Potency is 0.0996 µM (active). Regarding `CC(C)CC(=O)NS(=O)(=O)c1ccc(N)cc1`, the “activity change, negative = inhibition” value was 2.46% (inactive).

`CCOC(=O)c1sc(NC(=O)c2cc3c(s2)CCC(C)C3)nc1C` (stereo not given): the Potency is 0.0996 µM (active). On the same count and under the same terms, as for `Cc1nn(-c2cc(C)c3ccccc3n2)c2c1C1C(C2)C1(C)C` (stereo not given), the figure is 6.28 µM (active); as for `COc1ccc2nc(N3C(=O)CNC3=S)sc2c1`, 1.99 µM (active). For `CCOC(=O)c1oc2cccc(OCC(O)CNC(C)C)c2c1C` (stereo not given), the “activity change, negative = inhibition” value was 16.8% (inactive). Take `Oc1ccccc1-c1cc(-c2ccc3c(c2)OCCO3)n[nH]1`: the Potency was 11.2 µM (active).

`CCN(CC(=O)Nc1ccc2c(c1)CCC2)Cc1nc2ccccc2c(=O)[nH]1`: the Potency is 8.88 µM (active).

For the compound `COc1ccc(/C=C/C(=O)NC(=S)NCC2CCCO2)cc1` (stereo not given), the Potency was 11.2 µM (active). Regarding `O=C1CC(c2ccc(F)cc2)CC(O)=C1C1NCCc2ccccc21` (stereo not given), the “activity change, negative = inhibition” value is 5.11% (inactive). Still for that read-out and setting: as for `COc1ccc(C(=O)Nc2ccc(NC(=O)c3cccs3)cn2)cc1`, the figure is -1.79% (inactive). The same measure, in the same setting: as for `O=C1NC2=C(C(=O)CCC2)C(c2ccccc2)N1` (stereo not given), the figure is 2.63% (inactive). In the case of `CCOC(=O)[C@@H]1[C@H]2COc3cc(OC)ccc3[C@@H]2N2C(=O)N(c3ccc(C)cc3)C(=O)[C@@]12C`, the Potency was 14.1 µM (active).

As for `Cc1cc(NC(=O)CN2CCOCC2)n(-c2nc3ccccc3s2)n1`, the Potency is 15.8 µM (active). On the same count and under the same terms, as for `COC(=O)c1ccc(OCC(=O)c2ccc(O)cc2O)cc1`, the figure is 0.125 µM (active); as for `S=c1[nH]nc(-c2ccc(Br)cc2)n1-c1ccc2c(c1)OCCO2`, 1.58 µM (active). As to `O=C(NCC1CCCO1)C(C(=O)c1ccccc1)n1ccccc1=O` (stereo not given), the “activity change, negative = inhibition” value was -18.7% (inactive). Take `Cc1ccc(OCCn2cc(C(=S)N3CCCC3)c3ccccc32)cc1C`: the Potency was 12.5 µM (active). Same read-out and setting: as for `CCN1C(=O)/C(=C/c2ccc(N3CCCC3)cc2)NC1=S`, the figure is 6.28 µM (active). The same measure, in the same setting: as for `COc1ccc(-n2ncc(Cl)c(Cl)c2=O)cc1`, the figure is 8.88 µM (active); as for `CCOc1ccc(C(=O)Nc2nc3ccccc3[nH]2)cc1OCC`, 11.2 µM (active).
